Reference: PubChem BioAssay (NCI)
Compounds without any hit were thinned out: in the full panel of roughly 83,000, 20% have a hit.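 Method: cells in 96-well plates; compound added at one concentration; 48 h incubation; percent growth measured; values under 10 scored active.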 Activity calls are given as the source filed them.

Key:
Experiment in all cases: NCI-60 one-dose screen, 48 h (100 = growth as untreated, 0 = no growth, -100 = all killed)
Conditions in all cases: 10 µM unless noted
T-47D breast = system: T-47D breast
BT-549 breast = system: BT-549 breast
MDA-MB-435 melanoma = system: MDA-MB-435 melanoma
SW-620 colon = system: SW-620 colon
MCF7 breast = system: MCF7 breast
HCT-116 colon = system: HCT-116 colon
HCC-2998 colon = system: HCC-2998 colon
KM12 colon = system: KM12 colon

Measured: growth

CNC(=O)c1c(NC(=O)c2ccccc2C(F)(F)F)sc2c1CCC(=O)C2
inactive: BT-549 breast 27.2% | MDA-MB-435 melanoma 37.5% | SW-620 colon 21% | MCF7 breast 13.9% | HCC-2998 colon 62% | KM12 colon 18.5%
active: T-47D breast 9.8% | HCT-116 colon 8.16%

COc1cc2c(cc1OC)C(Sc1ccc(F)cc1)c1c(nc(N)c(C#N)c1N)O2 (stereo not drawn)
active: T-47D breast -28.1% | MDA-MB-435 melanoma -52.9% | SW-620 colon -16.7% | MCF7 breast -88.3% | HCT-116 colon -74.2% | HCC-2998 colon -86.1% | KM12 colon -62.9%
inactive: BT-549 breast 77.6%

COc1ccc(NC(=O)CSc2nnc(-c3ccc4nc(-c5ccc(OC)c(OC)c5)[nH]c4c3)o2)cc1OC
inactive: T-47D breast 90.3% | BT-549 breast 90.7% | MDA-MB-435 melanoma 102% | SW-620 colon 105% | MCF7 breast 91.9% | HCT-116 colon 98.1% | HCC-2998 colon 111% | KM12 colon 101%

C/C(=N\O)[C@H]1C[C@]23CC[C@]4(C)[C@H](CC[C@@H]5[C@@]6(C)CC/C(=N/O)C(C)(C)[C@@H]6CC[C@]54C)[C@H]2[C@H](C)C1(C)OC3
inactive: T-47D breast 108% | BT-549 breast 107% | MDA-MB-435 melanoma 97.2% | SW-620 colon 99.9% | MCF7 breast 93.3% | HCT-116 colon 97.2% | HCC-2998 colon 115% | KM12 colon 102%

COc1ccc(N2C(=O)c3cc(Cl)ccc3NC2SCc2ccccc2)cc1 (stereo not drawn)
inactive: T-47D breast 88.1% | BT-549 breast 97.5% | MDA-MB-435 melanoma 94.5% | SW-620 colon 103% | MCF7 breast 85.4% | HCT-116 colon 73.8% | HCC-2998 colon 106% | KM12 colon 96.9%

C#CCOC(=O)[C@@H]1CCCN1CC#C
inactive: T-47D breast 92.6% | BT-549 breast 95.2% | MDA-MB-435 melanoma 90.9% | SW-620 colon 96.7% | MCF7 breast 74.9% | HCT-116 colon 81.6% | HCC-2998 colon 96.7% | KM12 colon 91.5%

C=CCN(C)S(=O)(=O)/N=C1\NC(=O)NC1=C(Cl)Cl
active: SW-620 colon -61.9% | HCT-116 colon 1.54% | KM12 colon 7.25%
inactive: T-47D breast 55.1% | BT-549 breast 89.1% | MDA-MB-435 melanoma 34.4% | MCF7 breast 11.9% | HCC-2998 colon 40.1%

NS(=O)(=O)c1ccc(Nc2nc(Nc3ccccc3)nc3nnc(SCC(=O)NC4CCCCC4)n23)cc1
inactive: T-47D breast 104% | BT-549 breast 104% | MDA-MB-435 melanoma 110% | SW-620 colon 106% | MCF7 breast 100% | HCT-116 colon 99.8% | HCC-2998 colon 109% | KM12 colon 102%

C#C[C@]1(O)CC[C@H]2[C@@H]3CC=C4c5sc(-c6ccc7c(c6)OCO7)nc5CC[C@]4(C)[C@H]3CC[C@@]21C
active: MDA-MB-435 melanoma -6.66% | SW-620 colon 2.53% | MCF7 breast -1.98% | HCT-116 colon -9.63%
inactive: T-47D breast 41.5% | BT-549 breast 26.1% | HCC-2998 colon 34% | KM12 colon 14%

O=C(CCC(=O)N1CCOCC1)OCCCCCCSc1ccc([N+](=O)[O-])c2nonc12
active: T-47D breast -36.2% | BT-549 breast -52.5% | MDA-MB-435 melanoma -88.1% | SW-620 colon -54.9% | MCF7 breast -57.7% | HCT-116 colon -54.7% | HCC-2998 colon -69.4% | KM12 colon -68.7%

COc1ccc(C2CC(c3ccc(Nc4nc(NCCO)nc(N5CCOCC5)n4)cc3)=Nc3c(N)nc(N)nc3N2)cc1 (stereo not drawn)
inactive: T-47D breast 90.5% | BT-549 breast 99.2% | MDA-MB-435 melanoma 108% | SW-620 colon 101% | MCF7 breast 86.2% | HCT-116 colon 100% | HCC-2998 colon 105% | KM12 colon 89%

NC(N)=Nc1ccc(Nc2cccc(Oc3ccc(Cl)c(C(F)(F)F)c3)c2)cn1
active: SW-620 colon -60.5% | MCF7 breast -11.2% | HCT-116 colon -72.9% | HCC-2998 colon -33.1% | KM12 colon -58.7%
inactive: T-47D breast 23.7% | BT-549 breast 76.2% | MDA-MB-435 melanoma 18.3%

CCN(CC)CCn1c2ccc(O)cc2c2sc3cc(OC)ccc3c(=O)c21
inactive: T-47D breast 59.3% | BT-549 breast 68.1% | MDA-MB-435 melanoma 19.4% | HCC-2998 colon 36.6% | KM12 colon 25%
active: SW-620 colon -50.8% | MCF7 breast -55.2% | HCT-116 colon -46%

O=C(CSc1nc2ccccc2c(=O)n1-c1ccccc1)Nc1ccc(-c2nc3ccc([N+](=O)[O-])cc3[nH]2)cc1
inactive: T-47D breast 89.1% | BT-549 breast 80% | MDA-MB-435 melanoma 80.1% | SW-620 colon 43.7% | MCF7 breast 40.6% | HCT-116 colon 67.4% | HCC-2998 colon 100% | KM12 colon 91.7%

CC(=O)C1=C(C)NC(NNC(N)=S)=NC1c1ccccc1 (stereo not drawn)
inactive: T-47D breast 103% | BT-549 breast 92.2% | MDA-MB-435 melanoma 99.2% | SW-620 colon 96.8% | MCF7 breast 101% | HCT-116 colon 94.9% | HCC-2998 colon 103% | KM12 colon 102%

Clc1cccc(/C=N/Nc2nc(N/N=C/c3cccc(Cl)c3Cl)nc(N3CCCCC3)n2)c1Cl
inactive: T-47D breast 48.3% | BT-549 breast 97.3% | MDA-MB-435 melanoma 68.8% | SW-620 colon 42.6% | MCF7 breast 71.2% | HCT-116 colon 48.8% | HCC-2998 colon 97.4% | KM12 colon 67.2%

CN1CCC(n2cc(Nc3ncc4c(=O)n(-c5c(Cl)cccc5Cl)cc(Br)c4n3)cn2)CC1
active: MDA-MB-435 melanoma 5.4% | HCT-116 colon 5.66%
inactive: T-47D breast 37% | BT-549 breast 57.5% | SW-620 colon 20.5% | MCF7 breast 18.7% | HCC-2998 colon 31% | KM12 colon 14.8%

CCCCCc1ccc(S(=O)(=O)Nc2cccc(-c3csc(NC(=O)CN4CCN(CCO)CC4)n3)c2)cc1
inactive: T-47D breast 64.5% | BT-549 breast 99.9% | MDA-MB-435 melanoma 44.3% | SW-620 colon 74.3% | MCF7 breast 35.8% | HCT-116 colon 45% | HCC-2998 colon 26.9% | KM12 colon 54%

COc1cc2nc(Cl)nc(Nc3cccc(C4=Nc5c(N)nc(N)nc5NC(c5ccc(Cl)cc5)C4)c3)c2cc1OC (stereo not drawn)
active: MDA-MB-435 melanoma 6.34% | HCT-116 colon -44.8% | HCC-2998 colon 4.35%
inactive: T-47D breast 81.7% | BT-549 breast 85.2% | SW-620 colon 11.2% | MCF7 breast 13% | KM12 colon 14.1%

NS(=O)(=O)c1ccc(Nc2nc(N/N=C/c3ccccn3)nc(Nc3ccccc3)n2)cc1
active: T-47D breast -18.4% | BT-549 breast -20.5% | MDA-MB-435 melanoma -84.9% | SW-620 colon -17.8% | MCF7 breast 1.45% | HCT-116 colon -30% | HCC-2998 colon -74.8% | KM12 colon 4.15%

O=C(NCCN1CCCC1)c1ccc(-c2nc3ccc4[nH]ncc4c3c3c2CCCC3)cc1
active: BT-549 breast -33.4% | SW-620 colon 1.5% | MCF7 breast -9.45% | HCT-116 colon 1.82% | HCC-2998 colon -1.05% | KM12 colon 1.12%
inactive: T-47D breast 23% | MDA-MB-435 melanoma 12.3%

CS(=O)(=O)Nc1cc(-c2ccc3ncc(C#N)c(N[C@H](CO)c4ccccc4)c3c2)cnc1Cl
inactive: T-47D breast 28.3% | BT-549 breast 33.9% | MDA-MB-435 melanoma 47.2% | SW-620 colon 26.6% | MCF7 breast 17.7% | HCT-116 colon 25.7% | HCC-2998 colon 42.1% | KM12 colon 70.2%

Cn1ccnc1C(=O)/C=C/c1ccc(CNC(=O)c2c(F)c(F)c(F)c(F)c2F)cc1
active: HCT-116 colon 4.78%
inactive: T-47D breast 41.4% | BT-549 breast 74.1% | MDA-MB-435 melanoma 64.7% | SW-620 colon 38.2% | MCF7 breast 19.4% | HCC-2998 colon 90.7% | KM12 colon 23.2%

O=C1C(c2ccccc2)=C(N2CCc3ccccc32)OC1(Cl)Cl
active: SW-620 colon -28.8% | HCT-116 colon 2.36%
inactive: T-47D breast 10.1% | BT-549 breast 75.1% | MDA-MB-435 melanoma 85.9% | MCF7 breast 26.2% | HCC-2998 colon 88% | KM12 colon 87.9%

N/C(=N\C(N)=N\c1nc2ccccc2s1)c1ccncc1Cl
active: MDA-MB-435 melanoma 6.13%
inactive: T-47D breast 55.4% | BT-549 breast 43.8% | SW-620 colon 24.1% | MCF7 breast 75.6% | HCT-116 colon 23.3% | HCC-2998 colon 76.6% | KM12 colon 24.1%

Cc1ccc(-c2cc3nc(C(Cl)Cl)nc(C)n3n2)cc1
inactive: T-47D breast 94.6% | BT-549 breast 115% | MDA-MB-435 melanoma 110% | SW-620 colon 107% | MCF7 breast 88.3% | HCT-116 colon 108% | HCC-2998 colon 115% | KM12 colon 99.1%

COc1ccc2[nH]cc(-c3csc4nc(-c5ccccc5)cn34)c2c1
inactive: T-47D breast 30.7% | BT-549 breast 45.8% | SW-620 colon 25.1% | MCF7 breast 11.5% | KM12 colon 11.6%
active: MDA-MB-435 melanoma -47.7% | HCT-116 colon 4.36% | HCC-2998 colon 6.03%

O=C(Nc1nonc1-c1ccccc1)c1ccc(C(F)(F)F)cc1
inactive: T-47D breast 76% | BT-549 breast 85.5% | MDA-MB-435 melanoma 82.7% | SW-620 colon 94.6% | MCF7 breast 72.3% | HCT-116 colon 86.2% | HCC-2998 colon 101% | KM12 colon 97.4%

Cc1ccc(NC(=O)c2ccc(CN3CCN(C)CC3)cc2)cc1Oc1ccc(-c2[nH]nc3ncnc(N)c23)cc1
inactive: T-47D breast 81.4% | BT-549 breast 93% | MDA-MB-435 melanoma 86.4% | SW-620 colon 80.2% | MCF7 breast 35.7% | HCT-116 colon 81.9% | HCC-2998 colon 124% | KM12 colon 56.3%

CCCCCc1ccc(S(=O)(=O)Nc2cc(-c3csc(NC(=O)CN4CCN(CCO)CC4)n3)ccc2OC)cc1
inactive: T-47D breast 26.8% | BT-549 breast 88.7% | KM12 colon 61.2%
active: MDA-MB-435 melanoma -48.6% | SW-620 colon 1.64% | MCF7 breast 6.28% | HCT-116 colon -13.2% | HCC-2998 colon -23.4%

O=C(c1ccc(O)cc1)[C@@H]1CN[C@@]2(C(=O)Nc3ccccc32)[C@H]1c1ccc(F)cc1
inactive: T-47D breast 99.3% | BT-549 breast 79.7% | MDA-MB-435 melanoma 107% | SW-620 colon 105% | MCF7 breast 99% | HCT-116 colon 104% | HCC-2998 colon 113% | KM12 colon 102%
